Data on 84 compounds can be found in PubChem BioAssay AID1851 (National Center for Advancing Translational Sciences (NCATS), 2009).

In all, about 16,000 compounds went through this assay and about 2,600 (16%) were called active. About 20% were inconclusive and are not listed. The call rests on the fitted dose curve; in most records, active means well fitted curve in the direction sought with a large enough effect; inconclusive means small, poorly fitted or top-dose-only effect, or effect the other way; inactive means no such curve, though single readings can be large or run the other way. These entries were drawn from the full list.
On the % scale 0 is the no-effect control and ±100 the full control effect.

The target in this experiment is Cytochrome P450 2D6 (Homo sapiens) (UniProt P10635). As to the kind of experiment: Cytochrome panel assay with activity outcomes. As to conditions: recombinant CYP, pro-luciferin dealkylation, luminescence, p450-cyp2d6; series mostly up to 57.1 µM.
Sequence of Cytochrome P450 2D6 (Homo sapiens) (P10635 whole entry, looked up): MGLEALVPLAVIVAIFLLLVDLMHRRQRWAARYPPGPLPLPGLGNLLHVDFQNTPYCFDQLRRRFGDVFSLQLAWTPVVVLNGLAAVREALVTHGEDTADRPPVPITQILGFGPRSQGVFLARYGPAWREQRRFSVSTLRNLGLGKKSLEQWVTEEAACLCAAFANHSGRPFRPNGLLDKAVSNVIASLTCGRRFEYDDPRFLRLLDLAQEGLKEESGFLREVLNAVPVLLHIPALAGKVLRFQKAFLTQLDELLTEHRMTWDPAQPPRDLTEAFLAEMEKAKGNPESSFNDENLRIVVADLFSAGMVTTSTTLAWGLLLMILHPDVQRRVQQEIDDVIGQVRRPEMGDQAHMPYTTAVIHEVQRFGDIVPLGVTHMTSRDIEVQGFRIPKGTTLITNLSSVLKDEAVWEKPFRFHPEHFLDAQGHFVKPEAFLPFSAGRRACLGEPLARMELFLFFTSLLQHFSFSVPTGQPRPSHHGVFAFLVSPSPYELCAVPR
Regarding `Cc1cc(N)n2ncc(-c3ccc(Cl)cc3)c2n1`, the AC50 result is “inactive”. `CO/N=C(\C(=O)N[C@@H]1C(=O)N2C(C(=O)[O-])=C(C[N+]3(C)CCCC3)CS[C@@H]12)c1csc(N)n1`: the AC50 result was “inactive”. For `Oc1c(Cl)cc(C(c2cc(Cl)c(O)c(Cl)c2)C(c2cc(Cl)c(O)c(Cl)c2)c2cc(Cl)c(O)c(Cl)c2)cc1Cl`, the activity, negative = inhibition was -3.64% [at 11.4 µM] (inactive). Take `COc1ccccc1-c1cc(Nc2ccn[nH]2)ncn1`: the AC50 entry is “inactive”. Turning to `CCCNC(=O)OC[C@H]1O[C@@H](CCO/N=C2/[C@H]3O[C@@H]3[C@@H](O)[C@H]3[C@H]2CCn2c(=O)n(-c4ccccc4)c(=O)n23)C=C[C@@H]1Oc1ccc(OC)cc1`, the activity, negative = inhibition was 10.6% [at 11.4 µM] (inactive). Turning to `CCC(C)n1nnc2c(=O)oc3ccccc3c21` (centres undefined), the AC50 result is “inactive”.

Consider `CN(C)CCCn1cc(C2=C(c3c[nH]c4ccccc34)C(=O)NC2=O)c2ccccc21`, for which the AC50 entry was “inactive”.

As for `Cn1c(CNS(=O)(=O)c2ccc(F)cc2)n[nH]c1=S`, the AC50 entry is “inactive”. As for `O=C(O)[C@H]1CCCC[C@@H]1C(=O)Nc1nc2ccccc2[nH]1`, the activity, negative = inhibition is -3.05% [at 11.4 µM] (inactive). In the case of `O=C(O)Cc1ccc2c(c1)N(S(=O)(=O)c1cccc(C(F)(F)F)c1)CC(C(=O)O)O2` (centres undefined), the AC50 result is “inactive”. On the same count and under the same terms, as for `C=CCNC(=O)c1ccc2nc(-c3ccccc3)c(-c3ccccc3)nc2c1`, the entry is “inactive”. Consider `O=[N+]([O-])c1ccc(N2CCC(=NOCc3ccc(Cl)cc3)CC2)cc1`, for which the AC50 entry is “inactive”.

As to `Cc1ccc(S(=O)(=O)CC#CCOC(=O)c2ccc([N+](=O)[O-])cc2)cc1`, the AC50 was 12.6 µM (active). For `CC(C)SC(=N)N`, the AC50 entry is “inactive”. As for `CN(C)CCCN1CCC2(CCC(C(C)(C)C)CC2)CC1`, the activity, negative = inhibition was 9.19% [at 11.4 µM] (inactive). `C[C@@]12CCC(=O)C=C1CC[C@H]1[C@@H]2[C@@H](O)C[C@]2(C)[C@@H]1CC[C@@]2(O)C(=O)COC(=O)C1CCCC1`: the activity, negative = inhibition was 8.32% [at 11.4 µM] (inactive).

For the compound `CCCC[C@H](CC)CN=C(N)NC(N)=NCCCCCCN=C(N)NC(N)=NC[C@@H](CC)CCCC`, the AC50 is 3.16 µM (active). For `CC(C)C(=O)N[C@@H]1CCCN1C(=O)/C=C\c1ccccc1`, the activity, negative = inhibition is -16.8% [at 11.4 µM] (inactive). As for `N#CCCn1c(=O)c(-c2ccc(F)cc2)nc2cnc(N3CCOCC3)nc21`, the AC50 result is “inactive”.

As for `C/C(=N\[N+](C)(C)C)c1ccc(C)c(C)c1`, the activity, negative = inhibition was -19.6% [at 11.4 µM] (inactive). On to `CCC(O)CNc1nc(-n2nc(C)cc2C)nc2sc3c(c12)CC(C)(C)OC3` (centres undefined), for which the AC50 entry was “inactive”.

Regarding `COc1cc(/C=C2/C(=N)N3C=CSC3=NC2=O)ccc1OCCCOc1c(C)cccc1C`, the AC50 entry is “inactive”. For `O=C1CCCC=C1[C@@H](O)C1CCCCC1`, the activity, negative = inhibition is 11.1% [at 11.4 µM] (inactive). Regarding `O=S(=O)(c1ccccc1)N1CCC2(CCCN(Cc3nccs3)C2)CC1`, the AC50 entry is “inactive”. As to `CCNc1ncc2nc(-c3cccc(C#N)c3)c(=O)n(CCC#N)c2n1`, the AC50 was 0.0316 µM (active). As to `O=C1C2=CC[C@@H]3C(=O)N(c4ccc(F)cc4F)C(=O)[C@H]3[C@H]2[C@H](O)[C@H]2O[C@H]12`, the activity, negative = inhibition was 6.42% [at 11.4 µM] (inactive). Consider `CC(C)CC(=O)N[C@H](C(=O)N[C@H](C(=O)N[C@@H](CC(C)C)[C@H](O)CC(=O)N[C@@H](C)C(=O)N[C@@H](CC(C)C)[C@H](O)CC(=O)O)C(C)C)C(C)C`, for which the AC50 result was “inactive”. Turning to `COc1cc(C(=O)Nc2ccc(-c3nnc(-c4ccco4)o3)cc2)cc(OC)c1OC`, the AC50 entry is “inactive”. Same read-out and setting: in the case of `CC(=O)N1CCC2(CC1)CCN(C(=O)Nc1cccc(F)c1)CC2` it was 3.16 µM (active); in that of `Cc1ccccc1Oc1ncnc2sccc12`, “inactive”.

Regarding `NC1=NC2(CCCCC2)N=C(Nc2ccc(F)cc2F)N1`, the concentration at half-maximal activity (AC50) is 12.6 µM (active). On to `Cc1ccc(Cn2cnc3c(nnn3Cc3ccc(Cl)cc3)c2=O)cc1`, for which the AC50 result is “inactive”. Still for that read-out and setting: in the case of `COC(=O)c1c(NC(C)=O)sc(Cc2ccccc2)c1C` it was 25.1 µM (active); in that of `O=C(c1cccs1)n1nc(-c2ccc(Cl)cc2)nc1NCc1ccco1`, “inactive”; in that of `CCCCc1c(O)nc(SCCN(C)C)n(-c2ccccc2)c1=O`, “inactive”. Consider `COc1cccc(OCc2nnc(SCC(=O)NCc3ccco3)n2C)c1`, for which the AC50 entry was “inactive”.

Regarding `O=C1C=C(NCCc2cc(Br)c(O)c(Br)c2)C(=O)c2ncccc21`, the AC50 was 1.58 µM (active).

As to `O=C1c2ccccc2C(=O)N1CC1CCCO1` (centres undefined), the AC50 entry was “inactive”. The same measure, in the same setting: as for `COC(=O)N[C@H](c1ccccc1)[C@@]1(C)C[C@@H]1[C@@H](C)C(=O)Nc1ccc2ccccc2c1`, the figure is 0.0316 µM (active); as for `COc1c(C)c2c(c(O)c1C/C=C(\C)CCC(=O)O)C(=O)OC2`, “inactive”. Consider `COc1ccccc1CNc1ccnc(-c2ccc3c(c2)OCO3)n1`, for which the AC50 was 0.794 µM (active). In the case of `COc1ccc(-n2c(=O)cnc3cnc(N4CCNCC4)nc32)cc1`, the AC50 result was “inactive”. Regarding `O=C(O)c1[nH]c2c([N+](=O)[O-])cc([N+](=O)[O-])cc2c1C(=O)O`, the activity, negative = inhibition is 11.1% [at 11.4 µM] (inactive). Consider `COCCN(CCOC)S(=O)(=O)c1ccc(C(=O)Nc2nc(C)c(C(C)=O)s2)cc1`, for which the AC50 result is “inactive”. Same read-out and setting: in the case of `Fc1ccc(COc2ccc(Br)cc2CNCc2ccncc2)cc1` it was 0.126 µM (active); in that of `c1ccc(-c2nc(NCCCn3ccnc3)c3oc4ccccc4c3n2)cc1`, 2 µM (active); in that of `COc1c(/C=N/Nc2nc(N3CCCCC3)nc(N3CCCCC3)n2)cccc1[N+](=O)[O-]`, “inactive”. Consider `Cc1c(NC(=O)CCCOc2ccccc2)cccc1[N+](=O)[O-]`, for which the AC50 is 1.58 µM (active). Take `CN(C)CCCn1c2c3ccccc3ccc2c2oc(=O)c3ccccc3c21`: the AC50 is 1.26 µM (active). With `COc1ccc(OC)c(NC(=O)[C@H]2CC=CC[C@H]2C(=O)O)c1`, the AC50 entry is “inactive”. As for `O=C(O)CCC(=O)N1CCc2cc(S(=O)(=O)NCc3cccs3)ccc21`, the AC50 entry was “inactive”. Still for that read-out and setting: as for `CC(=O)CSc1nnc(Cc2ccc([N+](=O)[O-])cc2)o1`, the entry is “inactive”; as for `COCCn1c(=O)c(C)nc2cnc(N3CCN(C)CC3)nc21`, “inactive”. On to `CCCC[C@]1(C2CCCC2)Cc2cc(OCC(=O)O)c(Cl)c(Cl)c2C1=O`, for which the AC50 entry was “inactive”. Same read-out and setting: in the case of `Fc1ccc2nc3[nH]c4ccccc4c3nc2c1` it was “inactive”. On the same count and under the same terms, in the case of `COc1cccc(CNc2ccc(F)c(Cl)c2)c1O` it was “inactive”; in that of `Cc1ccnc(NS(=O)(=O)c2ccc(NC(=O)C3CCCNC3=O)cc2)n1` (centres undefined), “inactive”; in that of `Cc1cccc(C(=O)c2ccccc2C(=O)O)c1O`, “inactive”. As for `Nc1ccc(Nc2ccccc2)cc1`, the AC50 entry was “inactive”. The same measure, in the same setting: as for `CCCCC[C@H](CC(=O)NO)C(=O)N[C@@H](C(=O)N1CCC[C@H]1CO)C(C)C`, the entry is “inactive”; as for `CN(C)/C(CN1CCN(C=O)CC1)=C1\N=C(c2ccccc2)OC1=O`, “inactive”; as for `CCOC(=O)c1ccc(NC(=O)C2(c3ccc(OC)cc3)CCOCC2)cc1`, “inactive”. As for `NC(=O)c1ncn([C@@H]2O[C@@H](CO)[C@@H](O)[C@H]2O)c1O`, the AC50 entry is “inactive”. `CNc1ncncc1-c1ccccc1OC`: the AC50 entry is “inactive”. On the same count and under the same terms, in the case of `CCOc1c(OC(C)=O)ccc(/C=C/c2ccc3cccc(OC(C)=O)c3n2)c1[N+](=O)[O-]` it was 10 µM (active).

With `Cc1sc2nc(SCc3nc(-c4cccs4)no3)n(-c3ccccc3)c(=O)c2c1C`, the AC50 entry is “inactive”. Turning to `CCNC(=S)NNC(=O)c1cc(C)on1`, the AC50 entry was “inactive”.

In the case of `CCN(CC)CCNc1ccc(CO)c2sc3ccccc3c(=O)c12`, the AC50 was 5.01 µM (active).

As to `Cc1ccc(CSc2nc3c(c(SCC(=O)O)n2)CCCC3)cc1`, the AC50 entry is “inactive”.

Regarding `CC1(C)OC[C@@H]2O[C@H](n3cnc4c(N)nc(Cl)nc43)[C@@H](OS(C)(=O)=O)[C@@H]2O1`, the activity, negative = inhibition is 8.22% [at 11.4 µM] (inactive). The same measure, in the same setting: as for `O=S1(=O)N[C@H]2CC[C@@H]3NS(=O)(=O)N[C@H]4CC[C@H](N1)N4S(=O)(=O)N23`, the figure is 12.7% [at 11.4 µM] (inactive); as for `CSCC[C@@H]1NC(=O)C/C=C\[C@@H](C)COC(=O)[C@H](C)COC1=O`, 10.5% [at 11.4 µM] (inactive).

Regarding `Cc1ccc(/C=C/c2nnc(-c3ccc(C)cc3)o2)cc1`, the AC50 entry was “inactive”.

Turning to `COc1cc2nc(SCc3ccc(Cl)cc3Cl)n(Cc3cccs3)c(=N)c2cc1OC`, the AC50 was 2.24 µM (active). As for `O=C(C1CCN(S(=O)(=O)c2cccc3nsnc23)CC1)N1CCCc2ccccc21`, the AC50 result was “inactive”. Turning to `O=C(O)c1cc(-c2ccncc2)nc2ccccc12`, the activity, negative = inhibition is 8.68% [at 11.4 µM] (inactive). Consider `CCCCCN1CC(O)=C(c2nc(-c3ccc(Cl)cc3)cs2)C1=N`, for which the AC50 entry was “inactive”.

Regarding `CCN1C(=O)[C@H]2[C@H]3[C@H](O)[C@H](O)C/C(=N/O[C@@H]4O[C@H](COC(C)=O)[C@@H](OC(C)=O)[C@H](OC(C)=O)[C@H]4OC(C)=O)[C@@H]3CC[C@@H]2C1=O`, the AC50 is 3.98 µM (active). For `O=c1[nH]c2[nH]c(=S)[nH]c(=S)c2[nH]1`, the activity, negative = inhibition is -8.17% [at 11.4 µM] (inactive). Turning to `N[C@@H](Cc1ccccc1)C(=O)O`, the activity, negative = inhibition is 4.66% [at 11.4 µM] (inactive). Same read-out and setting: as for `C[N+](C)(C)c1nc(N)nc2c1ncn2[C@H]1O[C@@H](CO)[C@@H](O)[C@H]1O`, the figure is 6.01% [at 11.4 µM] (inactive); as for `N[C@@](CC(=O)O)(Cc1ccccc1)C(=O)O`, 7.77% [at 11.4 µM] (inactive). For the compound `CN(Cc1n[nH]c(=S)n1C)S(=O)(=O)c1ccccc1`, the AC50 result is “inactive”.

With `O=C(NNC(=O)c1ccncc1)c1ccncc1`, the activity, negative = inhibition is -4.63% [at 11.4 µM] (inactive).

As a reminder, the AC50 is the concentration at which the activity in the assay is half-maximal.
